According to PubChem BioAssay AID1345085 (National Center for Advancing Translational Sciences (NCATS), 2018):
Results filed as inconclusive are left out. Where a call stands in place of a potency, no number is given. Calls of active or inactive are those of the source. The call rests on the fitted dose curve; in most records, active means well fitted cell-killing curve with a large enough effect; inconclusive means small, poorly fitted or top-dose-only effect, or effect the other way; inactive means no such curve, though single readings can be large or run the other way.

test system: C33A; experiment: Confirmatory qHTS for gynecologic anti-cancer compounds from libraries of approved drugs and bioactive compounds; settings: gynecologic cancer cell panel viability, ATPlite luminescence, 48 h; series mostly up to 57.6 µM; further: nearly all actives have a fitted effect of over 55% in size
Outline: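 ATP-based luminescent viability (ATPlite) after 48 h drug treatment at 37 °C, 5% CO2, across 57.5 uM–0.977 nM in 1:3 steps. Cells seeded at 1,000 per well 16 h beforehand; IC50 values computed, HEK 293T as selectivity control.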
Potency means the concentration at half of the fitted maximal effect.

Compound | Potency | activity change, negative = viability loss
O=C1c2c(O)ccc(O)c2C(=O)c2c(NCCNCCO)ccc(NCCNCCO)c21 | 0.306 µM (active) | –
CCCCc1nc2cc(/C=C/C(=O)NO)ccc2n1CCN(CC)CC | 1.53 µM (active) | –
C[C@@]1(C(=O)Nc2ccc(F)nc2)CCCN1c1nc(Nc2cc(C3CC3)[nH]n2)c2cccn2n1 | inactive | –
Cn1cnc2c(F)c(Nc3ccc(Br)cc3Cl)c(C(=O)NOCCO)cc21 | inactive | –
CS(=O)(=O)c1ccc(-c2cnc(N)c(C(=O)Nc3ccccc3)n2)cc1 | inactive | –
COc1cc2nccc(Oc3ccc(NC(=O)C4(C(=O)Nc5ccc(F)cc5)CC4)cc3)c2cc1OC | 15.3 µM (active) | –
CCC1C(=O)N(C)c2cnc(Nc3ccc(C(=O)NC4CCC(N5CCN(CC6CC6)CC5)CC4)cc3OC)nc2N1C(C)C (stereo not drawn) | 0.172 µM (active) | –
C[C@]12CCC(=O)C=C1CC[C@@H]1[C@@H]2[C@@H](O)C[C@@]2(C)[C@H]1CC[C@]2(O)C(=O)CO | inactive | –
CC[C@H](Nc1ncnc2nc[nH]c12)c1nc2cccc(F)c2c(=O)n1-c1ccccc1 | – | -0.528% [at 10.7 µM] (inactive)
CCN1CCN(Cc2ccc(Nc3ncc(F)c(-c4cc(F)c5nc(C)n(C(C)C)c5c4)n3)nc2)CC1 | inactive | –
O=C(/C=C/c1cccc(S(=O)(=O)Nc2ccccc2)c1)NO | 2.98 µM (active) | –
CC(=O)Nc1cccc(-n2c(=O)n(C3CC3)c(=O)c3c(Nc4ccc(I)cc4F)n(C)c(=O)c(C)c32)c1 | inactive | –
COc1cccc2c1C(=O)c1c(O)c3c(c(O)c1C2=O)C[C@@](O)(C(=O)CO)C[C@@H]3O[C@H]1C[C@H](N)[C@H](O)[C@H](C)O1 | 1.22 µM (active) | –
CO[C@@]12[C@H](COC(N)=O)C3=C(C(=O)C(C)=C(N)C3=O)N1C[C@@H]1N[C@@H]12 | inactive | –
O=C(NOC[C@H](O)CO)c1ccc(F)c(F)c1Nc1ccc(I)cc1F | inactive | –
CCCS(=O)c1ccc2nc(NC(=O)OC)[nH]c2c1 (stereo not drawn) | inactive | –
CN(Cc1cnc2nc(N)nc(N)c2n1)c1ccc(C(=O)N[C@@H](CCC(=O)O)C(=O)O)cc1 | inactive | –

Compound | Potency | activity change, negative = viability loss
Nc1ccn([C@@H]2O[C@H](CO)[C@@H](O)C2(F)F)c(=O)n1 | 0.0172 µM (active) | –
COc1cc2c(cc1-c1c(C)noc1C)ncc1[nH]c(=O)n(C(C)c3ccccn3)c12 (stereo not drawn) | inactive | –
O=c1[nH]c(=O)n([C@H]2C[C@H](O)[C@@H](CO)O2)cc1F | 2.17 µM (active) | –
CN(C)CC/C=C1\c2ccccc2COc2ccccc21 | inactive | –
O=C(c1ccc(F)c(F)c1Nc1ccc(I)cc1F)N1CC(O)([C@@H]2CCCCN2)C1 | 27.3 µM (active) | –
O=C1NC(=O)C(c2cnc3ccccn23)=C1c1cn2c3c(cccc13)CN(C(=O)N1CCOCC1)CC2 | inactive | –
O=C1N(c2ccccc2)c2ccccc2C1(Cc1ccncc1)Cc1ccncc1 | inactive | –
CC(=O)OC12COC1CC(O)C1(C)C(=O)C(O)C3=C(C)C(OC(=O)C(O)C(NC(=O)OC(C)(C)C)c4ccccc4)CC(O)(C(OC(=O)c4ccccc4)C21)C3(C)C (stereo not drawn) | inactive | –
COc1cc2c(Nc3ccc(NC(=O)c4ccccc4)cc3)ncnc2cc1OCCCN1CCOCC1 | 27.3 µM (active) | –
COc1cc2c(NC3CCN(C(C)C)CC3)nc(C3CCCCC3)nc2cc1OCCCN1CCCC1 | 15.3 µM (active) | –
CC(Oc1ccc2[nH]nc(/C=C/c3cnn(CCO)c3)c2c1)c1c(Cl)cncc1Cl (stereo not drawn) | inactive | –
CCCc1nn(C)c2c(=O)[nH]c(-c3cc(S(=O)(=O)N4CCN(C)CC4)ccc3OCC)nc12 | inactive | –
CCc1nc(C(N)=O)c(Nc2ccc(N3CCC(N4CCN(C)CC4)CC3)c(OC)c2)nc1NC1CCOCC1 | inactive | –
CN(NC(=O)CC(=O)NN(C)C(=S)c1ccccc1)C(=S)c1ccccc1 | 0.0273 µM (active) | –
CC(=O)c1cnc2ccc(-c3cc(Cl)c(O)c(Cl)c3)nc2c1NC1CCC(CN(C)C)CC1 (stereo not drawn) | 1.4 µM (active) | –
CN(C)C(CCOc1cccc2ccccc12)c1ccccc1 (stereo not drawn) | inactive | –
